Bioassay records: PubChem BioAssay, National Center for Advancing Translational Sciences (NCATS)
RE007 growth inh = less growth of the S. pombe RE007 Vpr strain. Potency, µM (titrated, usually from 92.2 µM), for the others: at the top dose activity change, negative = less growth, usual class: inhibitors. 0.21% of 360,000 active. S. pombe RE007 Vpr strain, BacTiter-Glo ATP luminescence, 24 h; active = well fitted falling curve with a large enough effect; inconclusive = small, poorly fitted or top-dose-only effect; inactive = no such curve, though single readings can be large or run the other way; also: potency is read from the fitted curve at half-maximal effect; nearly all actives have a fitted effect of over 50% in size
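Fission yeast RE007 carrying one integrated HIV-1 vpr copy, seeded at OD 0.01 in PMG+AL medium with 23 nL pinned compound. Grown 24 h at 30 degrees; viability read by BacTiter-Glo luminescence after 5 min.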
Sm TGR inh = blocks Schistosoma mansoni thioredoxin glutathione reductase. purified TGR, DTNB reduction, TNB absorbance 405 nm. Potency, µM (titrated, usually from 114 µM), for inactives: top-dose activity change, negative = inhibition, hits mostly inhibitors. 3% of 360,000 active. AID 485364; also: potency is read from the fitted curve at half-maximal effect; nearly all actives have a fitted effect of over 60% in size
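TGR 20 nM + NADPH 100 uM (dispensed conc.), cpd preinc 15 min RT; start with NADPH (500 uM addition) then DTNB (15 mM addition). Kinetic TNB absorbance, 405 nm filter. Four-parameter Hill fit across titration.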
FBPA Giardia inh = blocks Giardia fructose-bisphosphate aldolase activity. A8B2U2. purified Giardia FBPA. Potency, µM (series often up to 59.6 µM), for inactives: top-dose activity, negative = inhibition, actives largely listed as inhibitors. 0.71% of 290,000 active; also: potency is read from the fitted curve at half-maximal effect; nearly all actives have a fitted effect of over 55% in size
Target sequence (A8B2U2 whole entry, looked up): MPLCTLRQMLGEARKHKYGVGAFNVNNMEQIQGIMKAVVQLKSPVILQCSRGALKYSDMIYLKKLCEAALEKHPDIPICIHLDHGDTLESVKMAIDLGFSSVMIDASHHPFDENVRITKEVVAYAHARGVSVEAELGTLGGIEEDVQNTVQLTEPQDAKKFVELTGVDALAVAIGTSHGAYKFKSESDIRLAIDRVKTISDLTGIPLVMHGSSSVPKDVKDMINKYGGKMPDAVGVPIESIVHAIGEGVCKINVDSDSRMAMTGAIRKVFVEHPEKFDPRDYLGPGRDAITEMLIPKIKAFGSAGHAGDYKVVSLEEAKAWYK
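40 nM FBPA preincubated 10 min at RT with compound (up to 57.5 uM final), then substrate plus GAPDH/TPI/NAD/arsenate coupling and diaphorase/resazurin added. Fluorescence read after 20 min at RT, 525/598 nm.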
TbPYK inhibitor = inhibitors of Trypanosoma brucei pyruvate kinase. TbPYK enzyme, Kinase-Glo Plus ATP luminescence, 45 min. Potency, µM (doses to about 76.8 µM), for inactives: top-dose activity, negative = inhibition, actives largely listed as inhibitors. 0.12% of 410,000 active; also: potency is read from the fitted curve at half-maximal effect; nearly all actives have a fitted effect of over 50% in size
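Activity of T. brucei pyruvate kinase was followed by Kinase-Glo Plus luminescence after the enzyme reacted 45 min at room temperature with 130 uM ADP (final) and substrate. Test compounds were added before ADP at multiple concentrations.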
HCMV antiviral = human cytomegalovirus inhibition; AID 1259415; 4.5% of 410,000 active; HFF cells, HCMV-luciferase reporter, 72 h; hits give low values; activity change, negative = inhibition, % at 57.5 µM; in the data active = activity change below about -60%; inconclusive = no clear call, values can overlap the other calls; inactive = above about -39%
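Two-dose cell screen: HFF monolayers treated with compounds and infected with luciferase-expressing HCMV at 1 PFU/cell, 72 h at 37C, then lysed for luciferase measurement.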
FMDV antiviral = blocks foot and mouth disease virus; AID 1159524; FMDV antiviral cell-based qHTS; 1.2% of 410,000 active; Potency, µM (doses to about 57.9 µM), without a hit: at the highest dose activity change, negative = inhibition, hits mostly inhibitors; calls by dose curve; tested in HEK293T cells; also: read-out not given here; potency is read from the fitted curve at half-maximal effect; nearly all actives have a fitted effect of over 45% in size
The depositor's hits bear a star. Hits are enriched below; roughly 7.7% of the tested compounds scored in any of these assays. Unless noted, calls follow the shape of the dose curve; as a rule, active = well fitted curve in the direction sought with a large enough effect; inconclusive = small, poorly fitted or top-dose-only effect, or another doubt; inactive = no such curve, though single readings can be large; an effect the other way counts as inactive or inconclusive. % is scaled to controls: 0 for no effect and ±100 for the full control effect.

Results for O=C(Nc1ccccc1Cl)Nc1cccnc1Cl ?
RE007 growth inh: 6%; Sm TGR inh: 5%; FBPA Giardia inh: 0%; TbPYK inhibitor: 3%; HCMV antiviral: -62*; FMDV antiviral: -16%

What do the screens show for `CCN1CCN(c2nc(C)nc3c2sc(=S)n3C)CC1`?
RE007 growth inh: -5%; Sm TGR inh: -10%; FBPA Giardia inh: 18µM*; TbPYK inhibitor: inconclusive; HCMV antiviral: -17; FMDV antiviral: -30%

What do the screens show for `Cc1cc(SCc2ccc(F)cc2)nc(=O)[nH]1`?
RE007 growth inh: 2%; Sm TGR inh: -17%; FBPA Giardia inh: 5%; TbPYK inhibitor: -1%; HCMV antiviral: -4; FMDV antiviral: 1%

What do the screens show for `COCCn1c(SCC(=O)Nc2ccccc2OC)nc2c(oc3ccccc32)c1=O`?
RE007 growth inh: 18%; Sm TGR inh: 5%; FBPA Giardia inh: 5%; TbPYK inhibitor: -1%; HCMV antiviral: -63*; FMDV antiviral: inconclusive

How did CCCCN(CCCC)S(=O)(=O)c1ccc(C(=O)Nc2nnc(COC)o2)cc1 do in these assays?
RE007 growth inh: -9%; Sm TGR inh: 12%; FBPA Giardia inh: 15%; TbPYK inhibitor: -5%; FMDV antiviral: -22%

What do the screens show for `COc1cccc([C@@H]2Oc3ccc(OC)cc3C[C@H]2OC(=O)Nc2ccc(OC(F)F)cc2)c1`?
FBPA Giardia inh: -6%

What do the screens show for `O=c1c2ccccc2cnn1Cc1n[nH]c(=S)n1-c1ccc(F)cc1`?
RE007 growth inh: 15%; Sm TGR inh: -9%; FBPA Giardia inh: -10%; TbPYK inhibitor: inconclusive; HCMV antiviral: 0; FMDV antiviral: -18%

What do the screens show for `C=CCN(C(=O)CSc1nc2c(sc3ccccc32)c(=O)n1CCN(CC)CC)c1ccccc1`?
RE007 growth inh: 2%; Sm TGR inh: 1%; FBPA Giardia inh: -5%; TbPYK inhibitor: -12%; HCMV antiviral: -67*; FMDV antiviral: inconclusive

How did CCCOc1ccc(C(=O)CCC(=O)OCC(=O)N(CC)c2c(N)n(Cc3ccccc3)c(=O)[nH]c2=O)cc1 do in these assays?
RE007 growth inh: 4%; TbPYK inhibitor: 0%; HCMV antiviral: 30; FMDV antiviral: 23%

What do the screens show for `Cc1ccc(CCNC(=O)Cn2nc(-c3ccc(C)cc3)ccc2=O)cc1`?
Sm TGR inh: 0%; TbPYK inhibitor: 3%; HCMV antiviral: inconclusive; FMDV antiviral: -17%

How did CCc1ccccc1NC(=O)Cn1nnc2sc3c(c2c1=O)CCC(C(C)(C)C)C3 (stereo unspecified) do in these assays?
Sm TGR inh: -5%; TbPYK inhibitor: 3%; HCMV antiviral: -3; FMDV antiviral: -29%

What do the screens show for `CN1CCc2c(sc(NC(=O)c3ccc(S(=O)(=O)N4CCCC4)cc3)c2C(N)=O)C1`?
RE007 growth inh: -1%; Sm TGR inh: 100µM*; TbPYK inhibitor: -3%; HCMV antiviral: -28; FMDV antiviral: -2%

How did CCOC(=O)c1ccccc1NC(=O)c1sc2nc3n(c(=O)c2c1C)CCCC3 do in these assays?
Sm TGR inh: 45µM*; TbPYK inhibitor: -2%; HCMV antiviral: 25; FMDV antiviral: -7%

Results for COc1ccc2c(c1)c1c(c(=O)n(Cc3ccccc3)c(=O)n1CC(=O)Nc1ccc(C)cc1C)n2C ?
Sm TGR inh: 2%; TbPYK inhibitor: -2%; HCMV antiviral: -1; FMDV antiviral: -8%

What do the screens show for `Cc1ccc(CNC(=O)CN2C(=O)COc3ccc(S(=O)(=O)N4CCC(C)CC4)cc32)o1`?
RE007 growth inh: 1%; Sm TGR inh: -1%; FBPA Giardia inh: -5%; TbPYK inhibitor: 0%; HCMV antiviral: -36; FMDV antiviral: 1%

Results for CCOC(=O)CNS(=O)(=O)c1c(C)noc1C ?
RE007 growth inh: -18%; Sm TGR inh: 25µM*; FBPA Giardia inh: -1%; TbPYK inhibitor: -2%; HCMV antiviral: -19; FMDV antiviral: 3%

Results for Cc1cnc(CNc2cc(-c3cccnc3)ncn2)cn1 ?
FBPA Giardia inh: 5%; FMDV antiviral: 0%

How did COc1ccc(C)cc1NCc1cccc(OC)c1OC do in these assays?
RE007 growth inh: -16%; Sm TGR inh: -8%; FBPA Giardia inh: inconclusive; TbPYK inhibitor: 7%; HCMV antiviral: 30; FMDV antiviral: -16%

Results for CCOC(=O)c1noc2ncn(CC(=O)Nc3ccccc3OC)c(=O)c12 ?
Sm TGR inh: -2%; TbPYK inhibitor: 6%; HCMV antiviral: 2; FMDV antiviral: -10%

Results for Cc1cccc(C)c1NC(=O)CNC(=O)CNC(=O)Cc1cccc2ccccc12 ?
RE007 growth inh: -11%; Sm TGR inh: 6.3µM*; TbPYK inhibitor: 4%; HCMV antiviral: -3; FMDV antiviral: -1%

What do the screens show for `NC(CCc1ccccc1)c1csc(NC(=O)Nc2cccc(C(F)(F)F)c2)n1` (stereo unspecified)?
RE007 growth inh: 18%; TbPYK inhibitor: 0%; HCMV antiviral: -98*; FMDV antiviral: -23%

How did COc1cccc(CNC(=O)C(C)n2ncn3cccc3c2=O)c1OC (stereo unspecified) do in these assays?
Sm TGR inh: -111%; TbPYK inhibitor: 2%; HCMV antiviral: -5; FMDV antiviral: -11%

What do the screens show for `CC(NC(=S)NC1CCCCC1)c1ccc(C(C)(C)C)cc1` (stereo unspecified)?
RE007 growth inh: 23%; Sm TGR inh: -24%; FBPA Giardia inh: 18%; TbPYK inhibitor: -5%; HCMV antiviral: -97*; FMDV antiviral: 0%

How did COc1ccc(NC(=O)Cn2c(=O)n(-c3ccc(CC(=O)NCc4ccco4)cc3)c(=O)c3ccccc32)cc1 do in these assays?
RE007 growth inh: -4%; Sm TGR inh: -2%; FBPA Giardia inh: 1%; TbPYK inhibitor: -1%; HCMV antiviral: -63*; FMDV antiviral: -11%

How did Cc1c(/C(O)=C2/C(=O)C(=O)N(CCN3CCOCC3)C2c2ccccn2)cnn1-c1ccccc1 (stereo unspecified) do in these assays?
RE007 growth inh: -4%; Sm TGR inh: 22µM*; FBPA Giardia inh: inconclusive; TbPYK inhibitor: 1%; HCMV antiviral: -78*; FMDV antiviral: 1.4µM*

How did COc1cc(/C=C2\S/C(=N/S(=O)(=O)c3ccccc3)NC2=O)c([N+](=O)[O-])cc1OC do in these assays?
RE007 growth inh: 12%; Sm TGR inh: -4%; FBPA Giardia inh: -12%; TbPYK inhibitor: 2%; HCMV antiviral: 8; FMDV antiviral: 20%

Results for COc1ccc(C2(C(=O)NCC3Cc4cccc(-c5cccnc5)c4O3)CCCC2)cc1 (stereo unspecified) ?
FMDV antiviral: -14%
